Results as given in PubChem BioAssay (NCI).
Compounds without any hit were thinned out: in the full panel of roughly 83,000, 20% have a hit.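 The test compound was applied at a single concentration to cells in 96-well plates for 48 hours, and percent growth was recorded.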 Activity calls are given as the source filed them. How the source made its calls: active means growth percent below 10; inactive means the rest.

Assays:
Assay in all cases: NCI-60 one-dose screen, 48 h (100 = growth as untreated, 0 = no growth, -100 = all killed)
Settings in all cases: 10 µM unless noted
EKVX NSCLC = system: EKVX NSCLC
SN12C renal = system: SN12C renal
UO-31 renal = system: UO-31 renal
TK-10 renal = system: TK-10 renal
ACHN renal = system: ACHN renal
CAKI-1 renal = system: CAKI-1 renal
A498 renal = system: A498 renal
CCRF-CEM leukemia = system: CCRF-CEM leukemia
MOLT-4 leukemia = system: MOLT-4 leukemia
SR leukemia = system: SR leukemia

Measured: growth

CC(C)(C)c1ccc(C(O)CCCN2CCC(C(O)(c3ccccc3)c3ccccc3)CC2)cc1 (configuration not stated)
inactive: EKVX NSCLC 28.3% | A498 renal 50.3%
active: SN12C renal 4.51% | UO-31 renal -80.9% | TK-10 renal -81.7% | ACHN renal -88.2% | CAKI-1 renal 1.36% | CCRF-CEM leukemia -23.6% | MOLT-4 leukemia -13.2%

Cc1nn(-c2ccccc2)c(Cl)c1C(CC(=O)c1ccc(Cl)cc1)CC(=O)c1ccc(Cl)cc1
inactive: EKVX NSCLC 94.8% | SN12C renal 85.2% | UO-31 renal 76.7% | TK-10 renal 104% | ACHN renal 88.4% | CAKI-1 renal 76.4% | A498 renal 66.9%

Cc1cc(C)c(OC(=O)CSc2nc3ccccc3c(=O)n2CCc2ccccc2)cc1C
inactive: EKVX NSCLC 64.4% | SN12C renal 91.8% | UO-31 renal 63.6% | TK-10 renal 124% | ACHN renal 92% | CAKI-1 renal 72.6% | A498 renal 94.5%

O=C1Cc2cc(CCn3cncn3)c(Cl)cc2N1
inactive: EKVX NSCLC 29.5% | SN12C renal 55.8% | UO-31 renal 66% | TK-10 renal 122% | ACHN renal 74.6% | CAKI-1 renal 60% | A498 renal 47.1%

Cc1nn(-c2ccccc2)c2nc(Cl)c(/C=C/C(=O)c3ccccc3)c(-c3ccccc3)c12
inactive: EKVX NSCLC 107% | SN12C renal 102% | UO-31 renal 82.4% | TK-10 renal 121% | ACHN renal 104% | CAKI-1 renal 97.8% | A498 renal 112%

CCOC(=O)C(Cc1ccccc1)(C(=O)OCC)C(Br)C(=O)c1ccccc1 (configuration not stated)
inactive: EKVX NSCLC 88.8% | SN12C renal 88.7% | UO-31 renal 37.6% | TK-10 renal 69.2% | ACHN renal 44.3% | CAKI-1 renal 52% | A498 renal 82.4%

O=C1NC(=O)/C(=C\c2ccccc2)C2=C1CCCC2
active: SN12C renal -64.7% | UO-31 renal -46.7% | TK-10 renal 0.712% | CAKI-1 renal 7.29%
inactive: EKVX NSCLC 95% | ACHN renal 15.7% | A498 renal 101% | CCRF-CEM leukemia 35.8% | MOLT-4 leukemia 38.1%

O=c1c(O)cccn1CCCNCCCN(CCCn1cccc(O)c1=O)CCCn1cccc(O)c1=O
inactive: EKVX NSCLC 93% | SN12C renal 87% | UO-31 renal 104% | TK-10 renal 108% | ACHN renal 101% | CAKI-1 renal 103% | A498 renal 129% | CCRF-CEM leukemia 147% | MOLT-4 leukemia 160%

NS(=O)(=O)c1ccc(NC2=C(Cl)C(=O)c3ccccc3C2=O)cc1
inactive: EKVX NSCLC 107% | SN12C renal 87% | UO-31 renal 53.2% | TK-10 renal 164% | ACHN renal 78.3% | CAKI-1 renal 107% | A498 renal 163% | CCRF-CEM leukemia 85.7% | MOLT-4 leukemia 73.6%

O=C1CN(CO)C(=O)CN1CO
inactive: EKVX NSCLC 114% | SN12C renal 99.3% | UO-31 renal 87.7% | TK-10 renal 124% | ACHN renal 97.6% | CAKI-1 renal 94.8% | A498 renal 94% | CCRF-CEM leukemia 92.8% | MOLT-4 leukemia 105%

O=C1c2ccccc2-c2c1nc1ccccc1[n+]2[O-]
inactive: EKVX NSCLC 118% | SN12C renal 100% | UO-31 renal 83.3% | TK-10 renal 116% | ACHN renal 91.4% | CAKI-1 renal 98.2% | A498 renal 103% | CCRF-CEM leukemia 102% | MOLT-4 leukemia 95.8%

CCCCCCC/C(=N\N=C(N)N)c1ccc(O)cc1
inactive: EKVX NSCLC 55.1% | SN12C renal 39.6% | UO-31 renal 42.8% | TK-10 renal 67.5% | ACHN renal 47.6% | CAKI-1 renal 66.5% | A498 renal 46.6% | CCRF-CEM leukemia 39.7% | MOLT-4 leukemia 24.9%

CN=C(NC)N/N=C(C)\C=N\NC(=NC)NC
inactive: EKVX NSCLC 101% | SN12C renal 96.4% | UO-31 renal 83.7% | TK-10 renal 127% | ACHN renal 101% | CAKI-1 renal 89.1% | A498 renal 96.3% | CCRF-CEM leukemia 106% | MOLT-4 leukemia 101%

Oc1ccccc1/C=N\Nc1ccccc1
inactive: EKVX NSCLC 72.8% | SN12C renal 44.9% | UO-31 renal 15.5% | TK-10 renal 110% | ACHN renal 27.2% | CAKI-1 renal 10.8% | A498 renal 82.5% | CCRF-CEM leukemia 17.8% | MOLT-4 leukemia 35.3%

O=C(OC[C@H]1O[C@H](OC(=O)c2cc(O)c(O)c(OC(=O)c3cc(O)c(O)c(O)c3)c2)[C@H](OC(=O)c2cc(O)c(O)c(OC(=O)c3cc(O)c(O)c(O)c3)c2)[C@@H](OC(=O)c2cc(O)c(O)c(OC(=O)c3cc(O)c(O)c(O)c3)c2)[C@@H]1OC(=O)c1cc(O)c(O)c(OC(=O)c2cc(O)c(O)c(O)c2)c1)c1cc(O)c(O)c(OC(=O)c2cc(O)c(O)c(O)c2)c1
inactive: EKVX NSCLC 37.4% | SN12C renal 31.6% | UO-31 renal 22.1% | TK-10 renal 43.4% | ACHN renal 24.6% | CAKI-1 renal 19.6% | A498 renal 35.6% | CCRF-CEM leukemia 24% | MOLT-4 leukemia 26.3%

Cn1cc(-c2csc(-c3c[nH]c4ncccc34)n2)c2cc(F)cnc21
inactive: EKVX NSCLC 51.9% | SN12C renal 78.1% | UO-31 renal 55.6% | TK-10 renal 54.3% | ACHN renal 53.3% | CAKI-1 renal 45.1% | A498 renal 70.4% | CCRF-CEM leukemia 66.1% | MOLT-4 leukemia 80.5%

COc1ccc(-n2nc3c(c2-c2ccc(OC)c(OC)c2)-c2oncc2CC3)cc1
inactive: EKVX NSCLC 92.6% | SN12C renal 88.4% | UO-31 renal 79.1% | TK-10 renal 103% | ACHN renal 55.7% | CAKI-1 renal 80.6% | A498 renal 83.5% | CCRF-CEM leukemia 50.4% | MOLT-4 leukemia 72.6%

CCC(C)CC(CC)NCCN1CCN(C(CC)CC(C)CC)C1=S (configuration not stated)
inactive: EKVX NSCLC 23% | SN12C renal 36.9% | UO-31 renal 41.4% | TK-10 renal 58.5% | ACHN renal 52.4% | CAKI-1 renal 59.6% | A498 renal 61.9% | CCRF-CEM leukemia 24.3% | MOLT-4 leukemia 38.5%

COc1cc([C@@H]2c3cc4c(cc3C(O[C@@H]3O[C@@H]5CO[C@@H](c6cccs6)OC5[C@H](O)[C@H]3O)C3COC(=O)[C@@H]32)OCO4)cc(OC)c1O (some centres not stated)
inactive: EKVX NSCLC 12.7%
active: SN12C renal -9.91% | UO-31 renal -72.2% | TK-10 renal -54.7% | ACHN renal -54.3% | CAKI-1 renal -10.3% | A498 renal -73.2% | CCRF-CEM leukemia -1.14% | MOLT-4 leukemia 3.06%

NC(N)=NC(N)=NCCCc1ccccc1
inactive: EKVX NSCLC 31.8% [100 µM] | SN12C renal 79.3% [100 µM] | UO-31 renal 65.9% [100 µM] | TK-10 renal 63.3% [100 µM] | ACHN renal 65.8% [100 µM] | CAKI-1 renal 63.7% [100 µM] | A498 renal 68.3% [100 µM] | CCRF-CEM leukemia 69.1% [100 µM] | MOLT-4 leukemia 73.8% [100 µM]

OCCOc1c(Cl)cc(Cl)cc1Cl
inactive: EKVX NSCLC 106% | SN12C renal 89.8% | UO-31 renal 87.8% | TK-10 renal 113% | ACHN renal 99.3% | CAKI-1 renal 93.8% | A498 renal 70.7% | CCRF-CEM leukemia 113% | MOLT-4 leukemia 111%

COc1c(C)c2c(c(O)c1C/C=C(\C)CCC(=O)OCCN1CCOCC1)C(=O)OC2
inactive: EKVX NSCLC 46% | SN12C renal 24.1% | UO-31 renal 15.4% | TK-10 renal 27.1% | ACHN renal 27% | A498 renal 30% | CCRF-CEM leukemia 18.6% | MOLT-4 leukemia 24.4%
active: CAKI-1 renal 5.19%

Clc1ccc(CCC(Cn2ccnc2)Sc2c(Cl)cccc2Cl)cc1 (configuration not stated)
inactive: EKVX NSCLC 52.2% | SN12C renal 55.6% | UO-31 renal 30.5% | TK-10 renal 52.4% | ACHN renal 65.4% | CAKI-1 renal 43.3% | A498 renal 73.7% | CCRF-CEM leukemia 35.1% | MOLT-4 leukemia 34.6%

Cn1cc(-c2csc(-c3c[nH]c4ncccc34)n2)c2cc(Br)cnc21
active: SN12C renal 4.21% | TK-10 renal -21.8%
inactive: EKVX NSCLC 24.2% | UO-31 renal 28.8% | ACHN renal 29.6% | CAKI-1 renal 12.5% | A498 renal 71.7% | CCRF-CEM leukemia 68% | MOLT-4 leukemia 76.2%

Cc1cccc(Cl)c1NC(=O)c1ccc2nc(NC(=O)NC3CC(C)(C)NC(C)(C)C3)sc2c1
inactive: EKVX NSCLC 94.5% | SN12C renal 56.5% | UO-31 renal 88.7% | TK-10 renal 80.2% | ACHN renal 94.9% | CAKI-1 renal 92% | A498 renal 89% | CCRF-CEM leukemia 87.7% | MOLT-4 leukemia 70% | SR leukemia 95.6%

Fc1ccc([C@@H]2CCNC[C@H]2COc2ccc3c(c2)OCO3)cc1
inactive: EKVX NSCLC 77.3% | SN12C renal 58.6% | UO-31 renal 40.4% | TK-10 renal 58.4% | ACHN renal 67% | CAKI-1 renal 67% | A498 renal 86.1% | CCRF-CEM leukemia 60.6% | MOLT-4 leukemia 68.3%

CCCCc1nc(Cl)c(CO)n1Cc1ccc(-c2ccccc2-c2nn[nH]n2)cc1
inactive: EKVX NSCLC 88.1% | SN12C renal 99.3% | UO-31 renal 82.2% | TK-10 renal 108% | ACHN renal 107% | CAKI-1 renal 90.5% | A498 renal 119% | CCRF-CEM leukemia 113% | MOLT-4 leukemia 100%

C=CC1=C(C(=O)O)N2C(=O)[C@@H](NC(=O)/C(=N\O)c3csc(N)n3)[C@H]2SC1 (stereo in doubt)
inactive: EKVX NSCLC 103% | SN12C renal 112% | UO-31 renal 91.7% | TK-10 renal 122% | ACHN renal 96.7% | CAKI-1 renal 99.2% | A498 renal 95.1% | CCRF-CEM leukemia 98.1% | MOLT-4 leukemia 104%

CCCCN(CCCC)CCCOC(=O)c1ccc(N)cc1
inactive: EKVX NSCLC 94.3% | SN12C renal 82% | UO-31 renal 81.2% | TK-10 renal 103% | ACHN renal 91.9% | CAKI-1 renal 90.5% | A498 renal 104% | CCRF-CEM leukemia 96.8% | MOLT-4 leukemia 93.2%
